{"source": "PubChem BioAssay AID493073", "about": "(Broad Institute, 2011)", "note": "The whole screen tested about 1,200 compounds, of which about 810 (68%) were called active. So high a share suggests a set chosen from earlier hits. Only a sample is shown. Entries with a potency or affinity are not part of this list. Values without a mark were called inactive. The rule behind the calls is not given here.", "data": [{"assay": "TRPM1 promoter luciferase signal decrease, dose response, MITF inhibitor project, cell-based, SK-MEL-5, cherry-picked, set 3 (AID 493073)", "conditions": "SK-MEL-5 TRPM1 promoter luciferase, 24 h; series mostly up to 35 µM; activity change, negative = inhibition: at the top concentration", "units": {"activity change, negative = inhibition": "%"}, "values": [{"compound": "CCCC1=Nc2cc(C(=O)NCCN3CCCC3)ccc2Sc2ccccc21", "activity change, negative = inhibition": -84}, {"compound": "COc1ccc(/C=C2\\Sc3ccc(C(=O)NCCN4CCCCCC4)cc3N(C)C2=O)cc1", "activity change, negative = inhibition": -76.3}, {"compound": "CCN1CCN(CCCNC(=O)c2ccc3c(Cl)c4c(nc3c2)CCCC4)CC1", "activity change, negative = inhibition": -101}, {"compound": "Cc1ccc(-c2noc(-c3ccno3)n2)cc1", "activity change, negative = inhibition": 83.1}, {"compound": "Cc1ccc2[nH]c(=O)c(CN(CCCN(C)C)C(=O)Nc3cccc(Cl)c3)cc2c1", "activity change, negative = inhibition": -105}, {"compound": "O=C(NCc1ccc2c(c1)OCO2)c1cc(=O)[nH]c2ccccc12", "activity change, negative = inhibition": 0.381}, {"compound": "Nc1c(N(CCC2=CCCCC2)C(=O)COc2ccc(F)cc2)c(=O)[nH]c(=O)n1Cc1ccccc1", "activity change, negative = inhibition": -94.3}, {"compound": "O=C(NCc1csc(-c2cccs2)n1)C1CCC1", "activity change, negative = inhibition": 76.4}, {"compound": "CCOc1ccc(NC(=O)c2ccc3snnc3c2)cc1", "activity change, negative = inhibition": -60.8}, {"compound": "O=C(Nc1ccc(Cl)cc1)OCc1ccccn1", "activity change, negative = inhibition": 105}, {"compound": "O=C(Nc1ccc2c(c1)OCCO2)c1cccc(Cl)c1Cl", "activity change, negative = inhibition": 22.9}, {"compound": "O=C(Nc1ccc2c(c1)OCCO2)c1ccoc1", "activity change, negative = inhibition": 39.9}, {"compound": "O=C1CN(c2ccccc2)C(=S)N1C(=O)c1ccccc1", "activity change, negative = inhibition": 75}, {"compound": "COc1ccc(NC(=O)c2cc(F)cc(F)c2)cc1Cl", "activity change, negative = inhibition": -77.3}, {"compound": "O=[N+]([O-])c1ccc(N/N=C/C=C/c2ccco2)cc1", "activity change, negative = inhibition": 51}, {"compound": "CCN(CC)CC(=O)Nc1scc2c1c(=O)oc1ccccc12", "activity change, negative = inhibition": 129}, {"compound": "Fc1ccc(-c2nnc(-c3ccc(F)cc3)o2)cc1", "activity change, negative = inhibition": 47.1}, {"compound": "CCOC(=O)c1ccc(NC(=O)Cc2cccs2)cc1", "activity change, negative = inhibition": 77.7}, {"compound": "CCc1ccc(Nc2nc(C)cc(C)n2)cc1", "activity change, negative = inhibition": 83.9}, {"compound": "O=C(N/N=C/C(Cl)=C\\c1ccccc1)c1cccs1", "activity change, negative = inhibition": 64.5}, {"compound": "C/C(=C\\c1ccccc1)C(=O)Nc1ccc(Cl)cn1", "activity change, negative = inhibition": 47.7}, {"compound": "Brc1cccc(/C=N/Nc2nn[nH]n2)c1", "activity change, negative = inhibition": -36.9}, {"compound": "Cc1ccc2cc(NC(=O)Cc3ccccc3)ccc2n1", "activity change, negative = inhibition": 76.3}, {"compound": "CN(c1cccc(NC(=O)COc2ccc(Cl)cc2Cl)c1)S(C)(=O)=O", "activity change, negative = inhibition": 40.2}, {"compound": "O=C(Nc1ccccc1)O/N=C/c1ccc(F)cc1", "activity change, negative = inhibition": 42.1}, {"compound": "O=C(N/N=C/c1ccccc1)c1ccco1", "activity change, negative = inhibition": 51.9}, {"compound": "O=C(C[n+]1cc(-c2ccc(F)cc2)n2c1CCC2)c1cccs1", "activity change, negative = inhibition": 47.1}, {"compound": "COc1ccc(C(=O)Nc2ccc3ccccc3c2)cc1OC", "activity change, negative = inhibition": 80.8}, {"compound": "COc1cc(-c2nnc(-c3ccco3)o2)ccc1OCc1ccccc1", "activity change, negative = inhibition": 46.7}, {"compound": "CCOC(=O)C1(Cc2ccccc2)CCCN(CCCn2cccn2)C1", "note": "(configuration not stated)", "activity change, negative = inhibition": -1.67}, {"compound": "CCOc1ccc(-c2nnc(-c3cccs3)o2)cc1OCC", "activity change, negative = inhibition": 136}, {"compound": "O=C(COc1ccc2c(c1)CCC2)N1CCc2ccccc21", "activity change, negative = inhibition": 100}, {"compound": "Cc1ccc2nc(-c3cccnc3)oc2c1", "activity change, negative = inhibition": 15.7}, {"compound": "Oc1cc(NCc2cccnc2)ccc1-c1nc2ccccc2o1", "activity change, negative = inhibition": 15.3}, {"compound": "O=C(Nc1ccccc1Cl)c1cc(=O)c2ccccc2o1", "activity change, negative = inhibition": -80.1}, {"compound": "CC(C)c1ccc(CNc2ncccn2)cc1", "activity change, negative = inhibition": 103}, {"compound": "COCc1nc(-c2ccc(-c3ccccc3)nc2OC)no1", "activity change, negative = inhibition": 6}, {"compound": "COc1ccc(S(=O)NC2CCCCC2)c(OC)c1C", "note": "(configuration not stated)", "activity change, negative = inhibition": 21.7}, {"compound": "COc1cc(CN2CCC(Cc3ccccc3)CC2)cc(OC)c1OC", "activity change, negative = inhibition": 102}, {"compound": "O=C(CCCCC(=O)NN=Cc1ccccc1O)NN=Cc1ccccc1O", "activity change, negative = inhibition": 23.5}, {"compound": "CC(C)C(NC(=O)OCc1ccccc1)C(=O)OCC(=O)N1CCCCC1", "note": "(configuration not stated)", "activity change, negative = inhibition": 5.47}, {"compound": "Cc1ccc2c(COC(=O)c3n[nH]c4ccccc34)cc(=O)oc2c1", "activity change, negative = inhibition": 114}, {"compound": "N#Cc1ccc(-c2cccnc2)nc1SCC(=O)c1ccccc1", "activity change, negative = inhibition": 33.3}, {"compound": "O=C(CCCCl)NC(=S)Nc1ccc(N2CCOCC2)cc1", "activity change, negative = inhibition": 13.8}, {"compound": "CS(=O)(=O)c1ncc(Cl)c(C(=O)Nc2ccc3ccccc3c2)n1", "activity change, negative = inhibition": -108}, {"compound": "CCNc1nc(N)c(C(=O)c2ccc(Cl)s2)s1", "activity change, negative = inhibition": 45.7}, {"compound": "COc1ccc(-c2nc(-c3ccncc3)no2)cc1OC", "activity change, negative = inhibition": 111}, {"compound": "c1ccc(OCc2nn3c(-c4ccccn4)nnc3s2)cc1", "activity change, negative = inhibition": 51}, {"compound": "COc1cccc(/C=N/NC(=O)CN2CC(c3ccccc3)CC2=O)c1OC", "note": "(configuration not stated)", "activity change, negative = inhibition": -2.27}, {"compound": "Cc1cc(/C=C(\\C#N)C(=O)O)c(C)n1CC(C)C", "activity change, negative = inhibition": 8.27}, {"compound": "CSCCNC(=O)c1ccc2nc(Cc3ccccc3F)oc2c1", "activity change, negative = inhibition": 85.4}, {"compound": "Cc1nc2ccc(NC(=O)c3ccco3)cc2nc1C", "activity change, negative = inhibition": 7.37}, {"compound": "O=C(Nc1ccc2nc(-c3ccccc3)[nH]c2c1)c1ccco1", "activity change, negative = inhibition": 128}, {"compound": "Cc1nc(NC(=O)C2CC2)sc1C(=O)Nc1ccccc1Cl", "activity change, negative = inhibition": 64.3}, {"compound": "CN(C)c1ccc(/C=N\\NC(=O)c2cccc3cc[nH]c23)cc1", "activity change, negative = inhibition": 27.5}, {"compound": "O=C(CSCc1c(F)cccc1F)Nc1ccccc1", "activity change, negative = inhibition": 134}, {"compound": "O=C(CCC1CCCN(C(=O)c2cc3ccccc3o2)C1)NCc1ccc(F)c(F)c1", "note": "(configuration not stated)", "activity change, negative = inhibition": 3.79}, {"compound": "CN(C)CCCNc1nc2sc3c(c2c(=O)n1CCc1ccccc1)CCCCC3", "activity change, negative = inhibition": -102}, {"compound": "CCOC(=O)C1CCCN(C(=O)C2CCN(S(=O)(=O)CC)CC2)C1", "note": "(configuration not stated)", "activity change, negative = inhibition": 93}, {"compound": "N/C(=N\\OC(=O)c1ccc(Cl)cc1Cl)c1ccncc1", "activity change, negative = inhibition": 21.6}, {"compound": "CC(C)S(=O)(=O)c1csc(C(=O)Nc2ccc(F)cc2)c1N", "activity change, negative = inhibition": 52}, {"compound": "C/C(=N\\Nc1cc(N2CCOCC2)ncn1)c1ccccc1", "activity change, negative = inhibition": 65.8}]}]}
